# Bioassay records from PubChem.
# aSyn 5UTR act – Activators via SNCA 5'UTR binding, MLPCN | alpha-synuclein 5'UTR reporter, activators screen | activity score, % (tested at 7.5 µM), hits read low | 300,000 compounds, 7.1% hits | AID 1814; in the data active = activity score below about -60%
# * hit, by the source's call. These entries were drawn from the full list.
SMILES,aSyn 5UTR act
CC12CC[C@H]3[C@@H](CCC4(O)C[C@H](O)CCC34/C=N/NC(=O)c3ccccc3F)C1(O)CCC2C1=CC(=O)OC1 (stereo not given in full),64
CC(=O)c1ccc(OC(=O)N(C)c2ccccc2)cc1,-66*
O=c1nc(/C=C/c2ccc(Cl)cc2Cl)cc(C(F)(F)F)[nH]1,-64*
Cc1cc(NC(=O)CCl)no1,-99*
CN(C)c1ccc(/C=C2/C(=N\O)C3CCN2CC3)cc1,-133*
N=C1c2ccccc2CN1NC(=O)c1ccc(F)cc1,-62*
Cc1ccc(-c2nc3ccc(Cl)cc3n2OC(=O)N(C)C)cc1,-129*
CC(Cc1ccccc1)NC(=O)NC(C)Cc1ccccc1 (stereo not given),-134*
O=c1[nH]c(=S)[nH]c(O)c1N=Nc1ccc(OC(F)F)cc1,-92*
Cc1cc(C(=O)CS(=O)(=O)c2ccc(F)cc2)cc(C)c1OC(=O)N(C)C,-135*
CC12CC[C@H]3[C@@H](CCC4(O)C[C@H](O)CCC34/C=N/NC(=O)c3ccccc3[N+](=O)[O-])C1(O)CCC2C1=CC(=O)OC1 (stereo not given in full),117
COc1cc2c(cc1OC)-c1c(OC)c(OC)c(OC)c3ccnc(c13)C2=O,104
Cc1ccc(-n2c(C)nc3cc(Cl)ccc3c2=O)nc1,-117*
CN(C)C(=O)Oc1ccc(C(=O)c2ccccc2)cc1,-68*
CNC(=O)Oc1cccc(-c2cn3cc(Cl)ccc3n2)c1,61
CCOC(=O)c1ccc(NC(=O)C2C3C=CC(O3)C2C(=O)O)cc1 (stereo not given),-77*
COc1ccc(-[n+]2c(-c3ccccc3)cc(-c3ccccc3)cc2-c2ccccc2)cc1,81
Cc1ccc(N2C(=O)NC(=O)/C(=C/c3cnn(-c4ccc(C)cc4)c3)C2=O)cc1,-72*
Cc1ccc(-c2cc(-c3ccccc3)cc(-c3ccccc3)[n+]2-c2ccccc2)cc1,85
O=C(NC1(C(F)(F)F)Oc2ccc(Cl)cc2O1)N1CCC2(CC1)OCCO2 (stereo not given),-73*
CC(=O)Nc1ccccc1C(=O)OCC(=O)c1ccc2c(c1)OCCO2,-62*
C=C1C(=O)O[C@@H]2C[C@@H](C)[C@@H]3C=CC(=O)[C@@]3(C)[C@@H](O)[C@H]12,119
CCC(C)C(=O)N[C@@H](c1ccccc1)[C@@H](O)C(=O)O[C@H]1C[C@@]2(O)[C@@H](OC(=O)c3ccccc3)C3[C@](C)(C(=O)[C@H](OC(C)=O)C(=C1C)C2(C)C)[C@@H](O)C[C@H]1OC[C@@]31OC(C)=O (stereo not given in full),103
CC(=O)OC1CC[C@]2(C#N)[C@H]3CC[C@]4(C)[C@H](C5C=CC(=O)O5)CCC4(O)C3CCC2(O)C1 (stereo not given in full),85
CCOc1cccc(CNCCc2c(C)[nH]c3ccc(OC(F)(F)F)cc23)c1O,113
SMILES,aSyn 5UTR act
CC[n+]1c(/C=C/C=C/c2ccc(N(C)C)cc2)sc2ccccc21,60
O=C(Nc1ccc2c(c1)OCO2)c1cn(Cc2ccc(F)cc2)nn1,-76*
C[C@@H]1O[C@@H](O[C@H]2C[C@@H](O)[C@]3(CO)[C@H]4[C@H](O)C[C@]5(C)[C@@H](C6=CC(=O)OC6)CC[C@]5(O)[C@@H]4CC[C@]3(O)C2)[C@H](O)[C@H](O)[C@H]1O,114
O=C(Nc1cccc(Cl)c1)c1c(O)c2c(n(Cc3ccco3)c1=O)CCCC2,-87*
Nc1cc2nc3ccccc3nc2cc1N,-64*
CCC(=Nc1cc(OC)ccc1OC)c1c(O)[nH]c(=O)[nH]c1=O,71
CCC1(OC(=O)CN)C(=O)OCc2c1cc1n(c2=O)Cc2cc3ccccc3nc2-1 (stereo not given),103
O=C1NC(=O)C(=Cc2cccc(OCCOc3ccccc3)c2)C(=O)N1,-87*
N#CSCC(=O)N1c2ccccc2CCc2ccccc21,-84*
CCC(C)c1ccc(N2C(=O)NC(=O)/C(=C/c3cccn3CCOc3ccc(C)cc3)C2=O)cc1 (stereo not given),-65*
[O-]c1ccccc1-[n+]1c(-c2ccccc2)cc(-c2ccccc2)cc1-c1ccccc1,61
O=c1c2ccccc2nc(/C=C/c2ccc(O)cc2)n1-c1ccc(O)cc1,-80*
CC1Oc2cc3c(-c4c(O)cc(O)c5c(O)c6c(cc45)OC(C)C(C)C6=O)c(O)cc(O)c3c(O)c2C(=O)C1C (stereo not given),87
C[C@@H]1O[C@@H](O[C@H]2C[C@@H](O)[C@]3(CO)[C@H]4[C@H](O)C[C@]5(C)[C@@H](C6COC(=O)C6)CC[C@]5(O)[C@@H]4CC[C@]3(O)C2)[C@H](O)[C@H](O)[C@H]1O (stereo not given in full),115
CN(C)C(=O)Oc1ccc2c(c1)O/C(=C\c1cccc(Cl)c1)C2=O,-72*
COC(=O)C1CN(C#N)N(c2ccc(Cl)cc2)C12c1ccccc1-c1ccccc12 (stereo not given),112
CN1CCc2nc(SCC(=O)OC(C)(C)C)c(C#N)cc2C1,-281*
NC(Cc1nc2ccccc2[nH]1)c1ccc(Cl)cc1 (stereo not given),-167*
